Source: PubChem BioAssay AID463173 (ICCB-Longwood Screening Facility, Harvard Medical School, 2010)
Out of some 52,000 compounds screened, about 4,300 (8.3%) were called active. Many of the other results were omitted from the sample, so actives are more common in it than they were. Values without a mark were called inactive. Rule as the data show it: active = survival mostly below about 52% (no sharp cut-off); inactive = mostly above about 56%.

system: DeltatarO mutant; test: growth inhibition of S. aureus wild type versus tarO mutant, primary screen, teichoic acid synthesis inhibitors, RN4220, OD600 (AID 463173); conditions: OD600, 18 h, active compounds read low, screened at 18.75 µg/mL (by protocol)

SMILES	survival
CCCOc1cccc(C2c3c(oc4cc(C)c(C)cc4c3=O)C(=O)N2CCCN2CCOCC2)c1 (stereo not drawn)	64%
CC(C)NC(=O)C1CCN(C(=O)N2CC(C)Oc3ccccc32)CC1 (stereo not drawn)	72%
COc1cccc(CNC(=O)CSc2nc3ccccc3nc2Cc2ccccc2)c1	69%
COc1ccc(-n2nc3ccc(NC(=O)COc4ccc(C)c(C)c4)cc3n2)cc1	56%
CCc1ccc(-n2nc3ccc(NC(=O)c4cc(Cl)c(OC)c(Cl)c4)cc3n2)cc1	83%
CN(C)c1ccc(-c2nc3ccc(Cl)cn3c2Nc2ccc3c(c2)OCCO3)cc1	143%
O=C(CSc1c2c(nc3ccc(Cl)cc13)CCCC2)N1CCN(c2ccc(Cl)cc2)CC1	31% (active)
COc1ccccc1NC(=O)c1cc(S(=O)(=O)N2CCN(c3ccccc3Cl)CC2)ccc1F	102%
COc1ccc2c(c1)c1c(c(=O)n(Cc3ccccc3)c(=O)n1CC(=O)Nc1ccccc1F)n2C	109%
COc1ccc(-c2cc(C(=O)NCc3ccc(C)cc3)c3cc(C(C)C)ccc3n2)cc1	76%
COc1cccc(C2C3CN(C(C)=O)CC=C3C(C#N)=C(N)C2(C#N)C#N)c1 (stereo not drawn)	93%
CCCN1C(=O)C(Cc2nc3ccccc3c(=O)n2CC)c2ccccc21 (stereo not drawn)	84%
Cc1cccc(OCc2ccc(-c3nc(C#N)c(N4CCC(C(N)=O)CC4)o3)o2)c1	80%
O=C(Nc1cccc(-c2nc3ccccc3o2)c1)c1cc([N+](=O)[O-])ccc1N1CCOCC1	42% (active)
CCCn1c(NCc2ccc(N(CC)CC)cc2)nc2ccccc21	29% (active)
CCCCc1nn2c(=O)cc(COC(=O)c3ccc(NC(=O)C4CCCCC4)cc3)nc2s1	91%
COc1ccc(-c2nc3n(n2)C(c2cccc(C)c2)C(C(N)=O)=C(C)N3)cc1OC (stereo not drawn)	93%
Cc1ccc2oc(-c3ccc(C)c(NC(=O)c4ccc5c(c4)OCCO5)c3)nc2c1	48%
Cc1ccc(-n2c(SCC(=O)N3CCC(C)CC3)nc3c([nH]c4ccccc43)c2=O)cc1	-5% (active)
CCc1ccc(NC(=O)C2(c3cccs3)CCOCC2)cc1	73%
CCCOc1ccc(-c2nonc2NC(=O)c2cc(OC)c(OC)c(OC)c2)cc1OCCC	84%
O=C(c1ccco1)N1CCN(Cc2cccc(Br)c2)CC1	95%

SMILES	survival
Cc1ccc(OCC(=O)Nc2cccc(OCc3cc(=O)n4cccc(C)c4n3)c2)cc1C	122%
O=C(Nc1cccc(-c2nc3ccccc3[nH]2)c1)c1ccccc1F	29% (active)
CCc1cccc(C)c1NC(=O)Cn1cnc2c1c(=O)n(C)c(=O)n2C	74%
COc1ccc(OCc2nnc(SCC(=O)NCc3ccco3)o2)cc1	85%
Cn1c(=O)n(C)c2cc(NS(=O)(=O)c3ccc(Br)cc3)c(NCc3ccccc3)cc21	57%
CC1CCN(S(=O)(=O)c2ccc3c(c2)CCN3C(=O)Nc2ccc(Br)cc2F)CC1	74%
CC1=C(c2ccc(C(C)C)cc2)S(=O)(=O)N=C1N1CCC(C(=O)NCCc2ccco2)CC1	6% (active)
O=S(=O)(c1ccc(-c2cc(C(F)(F)F)on2)s1)N1CCN(c2ccccc2)CC1	75%
CCC(C)Sc1oc(-c2ccco2)nc1S(=O)(=O)c1ccc(C)cc1 (stereo not drawn)	18% (active)
CC(C)(C)C1CCc2c(sc(NC(=O)c3ccccc3F)c2C(=O)NCc2ccco2)C1 (stereo not drawn)	61%
O=C(Nc1ccccc1)c1ccc2c(O)c(S(=O)(=O)c3ccc(Cl)cc3)c(=O)[nH]c2c1	74%
COc1ccc(C(=O)/C=C/c2cn(CC(O)CN3CCc4ccccc43)c3ccccc23)cc1OC (stereo not drawn)	68%
Cc1cc(C)c(NC(=O)Cn2nnc(-c3ccccc3)n2)c(C)c1	63%
CC(=O)c1ccc(NS(=O)(=O)c2cnc(N)nc2)cc1	6% (active)
COc1ccccc1N1CCN(S(=O)(=O)c2c(C)sc3ncn(CC(=O)Nc4ccc(C)cc4Br)c(=O)c23)CC1	73%
Cc1ccc2oc(-c3ccccc3C)nc2c1	105%
O=C(Cn1cnc(S(=O)(=O)N2CCCC2)c1)Nc1cccc(F)c1	91%
O=C(COc1cccc(Cl)c1)N1CCC(c2nc3ccccc3s2)CC1	44% (active)
CCOC(=O)C1CCCN(c2c(C(=O)c3ccc(C)cc3)cnc3ccc(OCC)cc23)C1 (stereo not drawn)	10% (active)
O=C(CSc1nnc(-c2ccccc2F)o1)N1CCc2ccccc21	100%
COc1cc(C(=O)Nc2nc3c(s2)Cc2c(Br)ccc(OC)c2-3)cc(OC)c1OC	36% (active)
CCc1nnc2c(NCc3cccc(OC)c3)nc3ccccc3n12	89%

SMILES	survival
CC(=O)c1c(C)oc2ccc(N(C(=O)Oc3ccccc3)S(=O)(=O)c3ccc(Cl)cc3)cc12	75%
O=C(c1ccc(F)cc1F)N1CCC(c2nc(-c3ccc(S(=O)(=O)N4CCCC4)cc3)no2)CC1	97%
CCOC(=O)c1nc(Nc2ccc(C(=O)OCC(C)C)cc2)c2ccccc2n1	61%
O=C(NCCS(=O)(=O)N1CCN(c2ccccc2F)CC1)C1CC(=O)N(c2ccc(F)cc2)C1 (stereo not drawn)	90%
COC(=O)c1cc2oc(C)cc2n1Cc1ccc(Cl)cc1	73%
Cc1ccc(NC(=O)Cn2c(=O)cc(-c3ccccc3)c3c(C)nn(C)c32)c(Cl)c1	78%
CCn1cc(C(=O)N2CCN(c3ccc(OC)cc3)CC2)c(=O)c2cc(S(=O)(=O)N(C)C3CCCCC3)ccc21	122%
CC(=O)c1cccc(NC(=O)c2sc3nc4c(cc3c2N)CCCC4)c1	60%
O=C(CSCc1ccc(F)cc1)N1CCc2c([nH]c3ccccc23)C1c1ccccc1 (stereo not drawn)	101%
O=C(Nc1ccc(-c2cc(C(F)(F)F)nn2-c2ccccc2)cc1)c1cccc(F)c1	26% (active)
COc1cccc(CN2C(=O)c3ccccc3Sc3ccc(C(=O)N(C)Cc4ccccc4)cc32)c1	79%
CC(=O)c1ccc(NS(=O)(=O)c2cccc(S(=O)(=O)c3ccc(Cl)cc3)c2)cc1	124%
CC(C)=NNC(=O)CNc1ccccc1Cl	79%
CCOc1ccc(-n2c(=O)c3c4c(sc3n(Cc3cc(=O)n5cc(Cl)ccc5n3)c2=O)CCC4)cc1	64% (active)
CCn1c(C(=O)Nc2ccc(C)cc2C)cc2sc(Cl)cc21	58%
CCOc1cc(Cl)c(S(=O)(=O)n2ccnc2)cc1Cl	73%
CCOC(=O)c1cccc(NC(=O)Cn2nc3c(cc2=O)CCCC3)c1	37% (active)
CCN(CC)C(=O)CSc1nc2cc3c(cc2c(=O)n1CCCCCC(=O)NCc1ccc(OC)cc1)OCO3	-1% (active)
Cc1ccc(N2CCN(C(=O)NCc3noc4ccc(C)cc34)CC2)c(C)c1	54%
Cc1ccc(Cc2nc3ccccc3nc2SCC(=O)NCCc2ccccc2)cc1	67%
O=C(CSc1nc2ccccc2n1CC(=O)N1CCCC1)N1CCCCC1	85%
COc1ccc(OC)c(NC(=O)C(C)n2c(=O)cc(C)c3c(C)nn(-c4ccccc4)c32)c1 (stereo not drawn)	94%

SMILES	survival
CC(C)(C)c1ccc(Cn2c(Cc3ccccc3)nc3ccccc32)cc1	0% (active)
O=C(Cc1ccccc1)Nc1sc2c(c1C(=O)Nc1ccccc1Cl)CCCCC2	47%
CCOC(=O)C1CCN(c2nc3ccccc3nc2Cl)CC1	-24% (active)
CCOC(=O)c1cccc(Nc2c3c(nc4ccccc24)CCC3)c1	68%
COc1ccc(Cl)cc1NC(=O)Cn1nc(C(F)(F)F)c2c1CCCC2	35% (active)
COc1ccc2c(Sc3ccc(C)cc3)c(C(=O)NC(C)C)[nH]c2c1	86%
O=C(NCCCN1CCN(c2cccc(Cl)c2)CC1)c1cnn(-c2ccc(F)cc2)c1-n1cccc1	32% (active)
CCCOc1ccc(C(=O)Nc2ccc(-c3cc4ccccc4oc3=O)c(C)c2)cc1	71%
Cc1ccc2nc(NC(=O)CSc3nccn3Cc3ccc(Cl)cc3)sc2c1	96%
CCc1c(C)sc(NC(=O)c2cc(-c3ccc(OC)c(OC)c3)on2)c1C#N	149%
O=C(NCCc1ccccc1)c1ccc2c(c1)N(Cc1ccc(Cl)cc1)C(=O)CS2	144%
COc1cccc(NC(=O)c2nn(-c3ccc(C)cc3)c(=O)n(C)c2=O)c1	124%
Cc1ccc(OCC(=O)Nc2nonc2-c2ccc(Br)cc2)cc1	75%
CCOc1ccc(-c2nnc(SCC(=O)NCc3ccc(C)cc3)nc2-c2ccc(OCC)cc2)cc1	106%
Cc1ccc2oc3c(c(=O)c2c1)C(c1ccc(OCC(N)=O)cc1)N(Cc1ccc2c(c1)OCO2)C3=O (stereo not drawn)	93%
O=C(CCNS(=O)(=O)c1ccc2c(c1)CCCC(=O)N2)NCc1ccccc1Cl	87%
Cc1cccc2sc(N(Cc3cccnc3)C(=O)CCc3ccccc3)nc12	117%
CC1=C(C(=O)Nc2ccc(C)cc2C)C(c2ccc(Br)cc2)n2ncc(C(=O)Nc3cccc(C)c3)c2N1 (stereo not drawn)	128%
O=C(Cn1nc(Cc2ccncc2)c2ccccc2c1=O)Nc1cccc(C(F)(F)F)c1	71%
CCCCOc1ccc(CNC(=O)C2COc3ccc(OC)cc3C2)cc1 (stereo not drawn)	94%
Cc1cc(C)cc(NC(=O)Nc2ccc3nc(N4CCN(C)CC4)cc(C)c3c2)c1	117%
Cc1ccc(N(CC(C)C)S(=O)(=O)c2nnc(NC(=O)C(C)C)s2)cc1	72%
